Here are results for 33 compounds from ChEMBL document CHEMBL3433997, “St. Jude Leishmania screening dataset” (2016).

Type in all cases: functional
Assay [1] concerns the target Solute carrier family 2, facilitated glucose transporter member 1 (Homo sapiens) (UniProt P11166). The experiment in a line: ST_JUDE_LEISH: Cytotoxicity at 2uM final concentration against transgenic Leishmania Mexicana promastigotes LmGLUT1 that are glucose transport deficient and complemented with the human glucose transporter GLUT1. Activity is measured by DNA content using SYBR green in vitro.

The target of assay [2] is Hexose transporter 1 (Plasmodium falciparum) (UniProt O97467). The experiment in a line: ST_JUDE_LEISH: Cytotoxicity at 2uM final concentration against transgenic Leishmania Mexicana promastigotes LmPfHT that are glucose transport deficient and complemented with the Plasmodium falciparum hexose transporter. Activity is measured by DNA content using SYBR green in vitro.

In assay [3] the target is Glucose transporter (Leishmania mexicana) (UniProt O61059). Put plainly: ST_JUDE_LEISH: Cytotoxicity at 2uM final concentration against transgenic Leishmania Mexicana promastigotes LmGT2 that are glucose transport deficient and complemented with the L. Mexicana glucose transporter 2. Activity is measured by DNA content using SYBR green in vitro.

Solute carrier family 2, facilitated glucose transporter member 1 (Homo sapiens), sequence (P11166 whole entry): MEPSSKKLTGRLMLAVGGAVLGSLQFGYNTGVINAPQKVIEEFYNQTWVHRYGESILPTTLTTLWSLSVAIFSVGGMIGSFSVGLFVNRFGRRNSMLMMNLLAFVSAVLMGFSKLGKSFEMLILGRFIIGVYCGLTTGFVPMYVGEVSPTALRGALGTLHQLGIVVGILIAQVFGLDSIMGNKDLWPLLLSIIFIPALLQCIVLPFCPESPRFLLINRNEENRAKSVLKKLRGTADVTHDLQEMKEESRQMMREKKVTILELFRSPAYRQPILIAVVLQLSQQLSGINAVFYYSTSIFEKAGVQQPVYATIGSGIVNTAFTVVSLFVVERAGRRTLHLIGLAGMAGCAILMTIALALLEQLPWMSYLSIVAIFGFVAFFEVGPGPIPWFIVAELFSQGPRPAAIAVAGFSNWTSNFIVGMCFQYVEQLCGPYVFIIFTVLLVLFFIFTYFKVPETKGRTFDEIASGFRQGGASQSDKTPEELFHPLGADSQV

The inhibition is the drop in the measured response relative to a control, in per cent. Consider `Cc1ccc(NC(=O)c2ccc3ncccc3c2)cc1OC1CCN(Cc2ccsc2)C1` (centres undefined), for which the inhibition worked out at 3.87% in assay [1], 1.3% in assay [2] and 0.48% in assay [3].
The matching figures for `O=C(/C=C/c1ccc(Cl)c(Cl)c1)NCCCCCCN1CCN(C(=O)Nc2ccc(OC(F)F)cc2)CC1`: 5.36%, 6.98% and 6.38%.
The like results for `CC1(C)N=C(N)N=C(N)N1c1cccc(C(F)(F)F)c1` were, in that order, -1.8%, -0.92% and -3.44%.
The like results for `O=C(c1cc(OC(F)(F)F)ccc1O)N1CCN(c2ccccc2)CC1` were, in that order, 5.08%, 4.52% and 7.06%.
For the compound `Cn1c(N)cc(-c2ccc(Br)cc2)c2c(=O)nc(N)nc1-2`, the inhibition in assay [1] is 6.75%; in assay [2], 4.96%; in assay [3] it was 5.76%.
The like results for `CCNc1cc(C(=O)N[C@@H](Cc2ccccc2)[C@H](O)CNC(CC)c2cccc(Cl)c2)cc(N2CCCCS2(=O)=O)c1` (some centres undefined) were, in that order, 4.81%, 1.05% and -0.27%.
Take `Cc1ccc2nc(C)cc(Nc3ccccc3O)c2c1`: the inhibition was -0.76% in assay [1], -1.41% in assay [2] and -1.03% in assay [3].
With `COC(=O)Cn1c(C2CCN(CC3CCC(NC(=O)/C=C/c4ccc(Cl)c(Cl)c4)CC3)CC2)nc2ccccc21` (centres undefined), the inhibition in assay [1] stood at 1.86%; in assay [2] it was 0.18%; in assay [3] it was 2.43%.
The like results for `COc1cc(-c2nc(-c3ccccc3)c(-c3ccccc3)[nH]2)cc(OC)c1O` were, in that order, -0.19%, -0.87% and -1.53%.
The like results for `CCOc1cc(C(=O)NC2CCN(Cc3ccccc3)CC2)ccc1-c1nc2cc(Cl)c(Cl)cc2[nH]1` were, in that order, 2.82%, 5.07% and -0.27%.
The like results for `COc1ccc2nccc([C@@H](O)CN3CCC(NCCOc4cc(F)cc(F)c4)CC3)c2c1` were, in that order, 9.84%, 19.3% and 4.32%.
For the compound `O=C(Nc1cc(Cl)ccc1Cl)N[C@H]1CCN(CCCCCNC(=O)C2CC2c2ccc(Cl)c(Cl)c2)C1` (some centres undefined), the inhibition in assay [1] stood at 1.43%; in assay [2] it was 1.2%; in assay [3] it was 4.46%.
The like results for `COc1cc(Nc2nccc(N3CCC(NC(=O)c4cccc(NC(C)=O)c4)C3)n2)cc(OC)c1OC` (centres undefined) were, in that order, 0.31%, 0.55% and -0.85%.
The like results for `O=C(Nc1ccc([N+](=O)[O-])cc1Br)c1cc2ccccc2nc1Cl` were, in that order, 8.95%, 8.73% and 7.12%.
The matching figures for `COc1ccccc1-c1ccc(CNC(=O)C(CN2CCN(C)CC2)c2ccccc2)cc1` (centres undefined): 2.94%, 1.12% and 2.44%.
For `CCCOc1cc(Cc2cnc(N)nc2N)cc(OC)c1OC`, the inhibition in assay [1] was -1.05%; in assay [2], -1.9%; in assay [3] it was -0.03%.
As to `Cc1ccc(/C=C2/SC(=Nc3ccccc3)NC2=O)c(C)c1`, the results for the inhibition in assay [1], in assay [2] and in assay [3] were 13.2%, 12.1% and 7.9%, respectively.
The matching figures for `OC1CCCN(Cc2ccc(-c3ccc(-c4nc5cc(F)ccc5[nH]4)cc3)cc2)C1` (centres undefined): 9.06%, 8.43% and 6.49%.
Regarding `CN(C)CCCNC(=O)c1ccccc1Sc1ccccc1C#N`, the inhibition in assay [1] was found to be 0.79%; in assay [2], 1.43%; in assay [3], 1.54%.
The matching figures for `Cc1ncccc1C(=O)Nc1cccc(-c2cccc(-c3nc4cccc(C)c4[nH]3)c2)c1`: 0.36%, 1.44% and 1.05%.
The like results for `Cc1ccccc1OCC(O)CN1CCC(C2CCN(CC(O)COc3ccccc3C)CC2)CC1` (centres undefined) were, in that order, 2.25%, 2% and 2.28%.
The matching figures for `O=C(Nc1ccc(Cl)cc1)c1cccc(CN2CCCN(Cc3cccc(O)c3)CC2)c1`: -0.2%, -0.04% and 0.01%.
As for `CC(C)C1=C[C@H]2C[C@]3(C4OCCO4)[C@@H]4CC[C@@H](C)[C@H]4C[C@@]2(C(=O)OCC2COCO2)[C@]13C(=O)OC(c1ccccc1)c1ccccc1` (some centres undefined), the inhibition was -1.18% in assay [1], -2.48% in assay [2] and -1.79% in assay [3].
The matching figures for `CN(C)CCN(Cc1ccccc1)c1ccc([N+](=O)[O-])cc1C(F)(F)F`: 7.95%, 7.06% and 8.1%.
As to `COc1cccc(Nc2nccc(-c3c(-c4cccc(NC(=O)c5c(F)cccc5F)c4)nn4ccccc34)n2)c1`, the results for the inhibition in assay [1], in assay [2] and in assay [3] were 5%, 13.3% and 5.92%, respectively.
The like results for `Fc1ccc2[nH]c(-c3cccc(-c4ccc(CNCc5cnn(-c6ccccc6)n5)cc4)c3)nc2c1` were, in that order, 0.4%, 1.9% and 0.03%.
Regarding `Fc1ccc2[nH]c(-c3ccc(-c4ccc(CN5CCN(CCN6CCOCC6)CC5)cc4)cc3)nc2c1`, the inhibition came out at 5.88% in assay [1], 4.38% in assay [2] and 1.45% in assay [3].
On to `OC1CCCN(Cc2cccc(-c3ccc(-c4nc5cc(F)ccc5[nH]4)cc3)c2)C1` (centres undefined), for which the inhibition is 4.24% in assay [1], 3.92% in assay [2] and 4.6% in assay [3].
The matching figures for `O=C(N[C@@H](Cc1ccccc1)[C@H](O)CNC1CCCCC1)c1cc(C2CCCC2)cc(N2CCCC2=O)c1`: -1.39%, -1.21% and -3.12%.
`COc1ccc2[nH]c(C)cc(=NN=Cc3cc(C)ccc3O)c2c1`: the inhibition worked out at 13.1% in assay [1], 11.2% in assay [2] and 8.77% in assay [3].
The like results for `COc1ccc(Cl)cc1NC(=O)Nc1ccc2c(c1)CCN(C1CCC1)CC2` were, in that order, 2.26%, 0.44% and 1.36%.
Turning to `CC(C)Sc1nncc(-c2cnnc(SC(C)C)n2)n1`, the inhibition in assay [1] is -0.53%; in assay [2], -0.11%; in assay [3], 0.07%.
The matching figures for `N=C(NCCc1ccc(Cl)c(Cl)c1)c1ccc2ccccc2c1`: 3.61%, -1.48% and -2.5%.
